Laboratory results as given in PubChem BioAssay.
Activity calls are given as the source filed them. Unless noted, how the calls were made is not given here.

What was measured:
[1] = HepG2 liver cancer cell viability effects, profiling panel, resazurin fluorescence, 24 h, PK04 Diversity Set (AID 1172); settings: higher = more signal
[2] = basal S. cerevisiae growth modulation, no modifier, primary screen, OD600, strain BY4716, 24 h, basal condition (AID 1173); settings: OD600, 24 h, higher = more signal, called active from +8 up or from −8 down
[3] = MM1S myeloma cell viability, profiling panel, resazurin fluorescence, basal, 24 h, PK04 Diversity Set (AID 1174); settings: higher = more signal, called active from +8 up or from −8 down;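 further: MM1S multiple myeloma cell line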
[4] = biological target: Dihydroorotate dehydrogenase (quinone), mitochondrial (Plasmodium falciparum (isolate 3D7)) (UniProt Q08210); test: PfDHODH enzyme inhibitors, primary screen, biochemical, C-terminal His tag, absorbance 600 nm (AID 1175); settings: DCIP absorbance 600 nm, higher = more signal, called active from +8 up or from −8 down;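 further: recombinant parasite enzyme with a five histidine tag at its C terminus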
[5] = P. aeruginosa biofilm formation inhibitors, primary screen, strain PAO1, LB-PBS medium, absorbance 600 nm (AID 1176); settings: P. aeruginosa PAO1 growth/biofilm, A600, 12 h; higher = more signal
[6] = S. cerevisiae RM11-1a growth modifiers, primary screen, strain RM11-1a, OD600, basal, 24 h (AID 1177); settings: OD600, 24 h, higher = more signal, called active from +8 up or from −8 down;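 further: cultures grown under basal conditions with no added stressor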
[7] = E. coli acrAB mutant growth effects, primary screen, E. coli filamentation inducers, strain DRC39, OD650, 24 h (AID 1178); settings: higher = more signal, called active from +8 up or from −8 down;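 further: growth measured as culture turbidity by optical density at 650 nm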
[8] = E. coli acrAB mutant growth effects, primary screen, E. coli filamentation inducers, strain DRC39, OD650, 48 h (AID 1179);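 further: screen aims at cell division blockers that make cells filament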; settings: E. coli DRC39 delta-acrAB growth, higher = more signal, called active from +8 up or from −8 down
[9] = RPMI8226 myeloma cell viability, profiling panel, resazurin fluorescence, basal, 24 h, PK04 Diversity Set (AID 1180); settings: higher = more signal;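 further: RPMI8826 multiple myeloma cell line at 5000 cells per well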
[10] = biological target: E3 ubiquitin-protein ligase XIAP (Homo sapiens) (UniProt P98170); test: XIAP binders, primary screen, biophysical, small-molecule microarray, fluorescence 635 nm (AID 1181); settings: small-molecule microarray binding, higher = more signal;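 further: score merges 667 nm emission and signal to noise over triplicate slides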
[11] = test system: XIP peptide (Xip251-270) binding; test: small-molecule binders of XIP peptide, primary screen, biochemical, small-molecule microarray, fluorescence 635/667 nm, 0.1 µg/mL protein (AID 1182); settings: fluorescent protein binding, 635 nm, higher = more signal, called active from +8 up or from −8 down
XIP peptide (Xip251-270) = test: small-molecule binders of XIP peptide, primary screen, biochemical, small-molecule microarray, fluorescence 635/667 nm, 0.5 µg/mL protein (AID 1183); settings: small-molecule microarray binding, fluorescence 635 nm; higher = more signal
[12] = Plasmodium falciparum growth inhibition, primary screen, strain 3D7, DAPI fluorescence, 100 nL (AID 1184);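 further: parasites grown inside human red blood cells in medium with human serum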; settings: P. falciparum 3D7 growth, 3 d, higher = more signal
[13] = biological target: Homeobox protein Hox-A13 (Mus musculus) (UniProt Q62424); test: inhibitors of HoxA13-DNA binding, primary screen, biochemical, fluorescence polarization, labeled oligonucleotide (AID 1185); settings: 15 min, higher = more signal, called active from +8 up or from −8 down
[14] = inhibitors of hydroxyurea-induced Chk1 phosphorylation, primary screen, imaging, HeLa, phospho-Chk1 antibody, percent positive cells (AID 1186); settings: hydroxyurea-induced phospho-Chk1 immunofluorescence imaging, higher = more signal
[15] = inhibitors of hydroxyurea-induced Chk1 phosphorylation, primary screen, imaging, HeLa, phospho-Chk1 nuclear intensity (AID 1187); settings: hydroxyurea-induced phospho-Chk1 immunofluorescence imaging, higher = more signal

Sequence of Homeobox protein Hox-A13 (Mus musculus) (Q62424 whole entry, looked up): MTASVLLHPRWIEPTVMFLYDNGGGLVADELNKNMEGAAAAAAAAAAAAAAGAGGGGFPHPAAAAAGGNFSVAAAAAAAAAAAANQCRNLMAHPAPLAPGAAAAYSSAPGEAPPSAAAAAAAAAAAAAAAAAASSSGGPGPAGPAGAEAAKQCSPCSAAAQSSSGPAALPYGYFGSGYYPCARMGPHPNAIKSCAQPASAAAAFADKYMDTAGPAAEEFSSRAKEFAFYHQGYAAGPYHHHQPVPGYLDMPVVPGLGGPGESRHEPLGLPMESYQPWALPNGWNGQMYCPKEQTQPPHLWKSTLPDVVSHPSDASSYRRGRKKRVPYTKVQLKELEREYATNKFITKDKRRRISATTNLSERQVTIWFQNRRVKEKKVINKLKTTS
Sequence of E3 ubiquitin-protein ligase XIAP (Homo sapiens) (P98170 whole entry, looked up): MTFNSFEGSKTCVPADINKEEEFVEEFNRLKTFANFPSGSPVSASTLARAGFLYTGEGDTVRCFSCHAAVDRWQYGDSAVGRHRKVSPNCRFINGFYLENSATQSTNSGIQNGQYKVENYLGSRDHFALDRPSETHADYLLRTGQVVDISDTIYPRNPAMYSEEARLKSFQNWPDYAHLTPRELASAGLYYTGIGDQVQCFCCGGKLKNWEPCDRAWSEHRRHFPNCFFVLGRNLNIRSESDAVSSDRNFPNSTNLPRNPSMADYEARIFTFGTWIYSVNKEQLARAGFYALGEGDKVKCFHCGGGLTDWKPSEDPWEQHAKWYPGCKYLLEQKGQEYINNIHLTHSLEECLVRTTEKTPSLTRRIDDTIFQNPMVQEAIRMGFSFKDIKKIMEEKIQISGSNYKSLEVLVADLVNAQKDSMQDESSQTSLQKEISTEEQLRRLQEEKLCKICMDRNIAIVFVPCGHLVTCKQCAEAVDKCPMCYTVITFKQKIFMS
Sequence of Dihydroorotate dehydrogenase (quinone), mitochondrial (Plasmodium falciparum (isolate 3D7)) (Q08210 whole entry, looked up): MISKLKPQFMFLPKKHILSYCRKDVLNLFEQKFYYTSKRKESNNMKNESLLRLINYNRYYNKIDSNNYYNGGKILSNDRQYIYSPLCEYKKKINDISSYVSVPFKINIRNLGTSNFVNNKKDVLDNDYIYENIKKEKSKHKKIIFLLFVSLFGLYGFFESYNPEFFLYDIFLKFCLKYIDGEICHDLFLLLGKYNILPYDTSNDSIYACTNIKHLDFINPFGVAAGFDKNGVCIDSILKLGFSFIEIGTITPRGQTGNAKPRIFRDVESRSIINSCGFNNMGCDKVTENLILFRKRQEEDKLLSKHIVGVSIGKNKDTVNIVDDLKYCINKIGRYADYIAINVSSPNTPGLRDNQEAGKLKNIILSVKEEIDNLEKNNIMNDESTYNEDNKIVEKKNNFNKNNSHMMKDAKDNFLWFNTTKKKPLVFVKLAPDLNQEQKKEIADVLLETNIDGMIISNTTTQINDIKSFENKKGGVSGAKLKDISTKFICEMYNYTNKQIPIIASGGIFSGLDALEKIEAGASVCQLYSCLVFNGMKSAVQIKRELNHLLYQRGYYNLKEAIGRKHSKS

## CCOC(=O)C1=C[C@@H](c2ccccc2)N(S(=O)(=O)c2ccc(C)cc2)[C@H]1c1ccc(F)cc1
[1]
  z-score: -0.296
[2]
  z-score: 1.87 (inactive)
[3]
  z-score: -0.648 (inactive)
[4]
  composite z-score: -0.102 (inactive)
[5]
  z-score: 0.216 (inactive)
[6]
  z-score: 2.33 (inactive)
[7]
  z-score: -0.213 (inactive)
[8]
  z-score: -0.283 (inactive)
[9]
  z-score: -2.21
[10]
  composite z-score: 0.155
[11]
  composite z-score: 0.346 (inactive)
XIP peptide (Xip251-270)
  composite z-score: 0.382
[12]
  z-score: -2.17
[13]
  z-score: -0.178 (inactive)
[14]
  z-score: 0.0332 (inactive)
[15]
  z-score: -0.293 (inactive)

## CCOC(=O)C[C@H]1[C@H](OC(=O)Cc2ccc3c(c2)OCO3)[C@@H](NC(=O)c2ccc3ccccc3c2)c2cc(OCCCO)ccc2N1C(=O)Cc1ccc(OC)cc1
[1]
  z-score: 0.329
[2]
  z-score: -0.566 (inactive)
[3]
  z-score: -0.162 (inactive)
[4]
  composite z-score: -1.09 (inactive)
[5]
  z-score: 0.0642 (inactive)
[6]
  z-score: -1.66 (inactive)
[7]
  z-score: 0.37 (inactive)
[8]
  z-score: 1.11 (inactive)
[9]
  z-score: 0.202
[10]
  composite z-score: -0.0151
[11]
  composite z-score: 1.46 (inactive)
XIP peptide (Xip251-270)
  composite z-score: 0.737
[12]
  z-score: -0.415
[13]
  z-score: -2.03 (inactive)
[14]
  z-score: 0.407 (inactive)
[15]
  z-score: 0.668 (inactive)

## CC(C)=C1C(=O)C(c2ccccc2)=C2CN3C(=O)N(CCc4ccccc4)C(=O)[C@]3(Cc3ccccc3)[C@H]21
[1]
  z-score: -1.18
[2]
  z-score: 0.66 (inactive)
[3]
  z-score: -0.692 (inactive)
[4]
  composite z-score: 0.223 (inactive)
[5]
  z-score: 0.178 (inactive)
[6]
  z-score: 0.071 (inactive)
[7]
  z-score: -0.652 (inactive)
[8]
  z-score: -0.295 (inactive)
[9]
  z-score: -0.693
[10]
  composite z-score: -0.122
[11]
  composite z-score: -0.315 (inactive)
XIP peptide (Xip251-270)
  composite z-score: -0.78
[12]
  z-score: -0.774
[13]
  z-score: -0.972 (inactive)
[14]
  z-score: 0.844 (inactive)
[15]
  z-score: 0.84 (inactive)

## C[C@@H]1CC[C@H]2C(=O)N3CCC[C@H]3C(=O)N2[C@H]1c1ccc(Br)cc1
[1]
  z-score: 1.55
[2]
  z-score: -0.654 (inactive)
[3]
  z-score: 0.864 (inactive)
[4]
  composite z-score: 0.238 (inactive)
[6]
  z-score: 0.393 (inactive)
[7]
  z-score: 0.898 (inactive)
[8]
  z-score: 0.8 (inactive)
[9]
  z-score: 0.506
[10]
  composite z-score: -0.193
[11]
  composite z-score: 0.557 (inactive)
XIP peptide (Xip251-270)
  composite z-score: -0.374
[12]
  z-score: 0.371
[13]
  z-score: 0.0636 (inactive)
